Screening results from PubChem.
Hits are enriched below; roughly 4.2% of the tested compounds scored in any of these assays.
Mtb betalactam = beta-lactam sensitization of Mtb H37Rv; inhibition, % at 25 µM; 0.27% of 330,000 active; M. tuberculosis H37Rv growth with meropenem, percent inhibition; call rule not given here;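 note: growth measured after seven days incubation then overnight dye step; 0% = bacteria only wells and 100% = bacteria with antibiotic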
RecA splice inh = Mtb RecA intein splicing inhibition. cell-free RecA intein splicing, fluorescence. AID 2221. 0.75% of 290,000 active. P9WHJ3. inhibition, % (test concentration not listed); in the data active = inhibition above about 30%;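 note: 0% = vehicle wells and 100% = reference inhibitor control wells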
Target sequence (P9WHJ3 whole entry, looked up, canonical isoform): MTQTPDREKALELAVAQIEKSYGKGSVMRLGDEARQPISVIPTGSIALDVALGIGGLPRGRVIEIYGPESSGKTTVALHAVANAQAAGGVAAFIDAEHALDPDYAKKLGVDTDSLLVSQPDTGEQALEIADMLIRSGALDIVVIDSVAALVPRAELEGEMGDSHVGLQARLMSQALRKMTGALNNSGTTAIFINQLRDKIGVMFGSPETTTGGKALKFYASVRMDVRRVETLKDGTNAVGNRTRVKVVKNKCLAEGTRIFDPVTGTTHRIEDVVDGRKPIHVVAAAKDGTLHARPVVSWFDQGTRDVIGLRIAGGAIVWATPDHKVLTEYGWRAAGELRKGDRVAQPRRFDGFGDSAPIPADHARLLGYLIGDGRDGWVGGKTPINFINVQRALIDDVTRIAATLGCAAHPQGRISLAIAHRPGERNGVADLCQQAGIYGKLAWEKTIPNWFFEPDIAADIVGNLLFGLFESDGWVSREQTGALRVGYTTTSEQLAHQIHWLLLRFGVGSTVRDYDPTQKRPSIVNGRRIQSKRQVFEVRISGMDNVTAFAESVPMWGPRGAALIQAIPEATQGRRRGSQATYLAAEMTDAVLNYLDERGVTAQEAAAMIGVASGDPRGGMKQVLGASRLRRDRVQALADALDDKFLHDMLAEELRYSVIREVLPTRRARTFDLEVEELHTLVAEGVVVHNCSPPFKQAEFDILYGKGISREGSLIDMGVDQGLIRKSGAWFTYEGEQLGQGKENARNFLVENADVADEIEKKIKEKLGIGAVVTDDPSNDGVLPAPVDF
FBA Mtb inh = inhibitors of M. tuberculosis fructose-bisphosphate aldolase; purified M. tuberculosis FBA, fluorescence read-out; inhibition, % at 1 µM; 2.3% of 360,000 active; in the data active = inhibition above about 27%;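 note: 0% = vehicle and 100% = reference inhibitor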
GDH-TPI counter = counter-screen for M. tuberculosis FBA inhibitors: GDH-TPI coupled enzymes | GDH-TPI coupled enzyme counterscreen, NADH absorbance | inhibition, % at 4.8 µM | 1.2% of 360,000 active | AID 588335;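 note: 0% = DMSO wells and 100% = wells lacking the enzyme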
CCHF vOTU inh = blocks the CCHF virus ovarian tumor domain protease; AID 651958; 0.55% of 370,000 active; inhibition, % at 11.5 µM; CCHFV vOTU protease, Pep-AMC fluorescence; note: 0% = vehicle wells with enzyme and 100% = no enzyme wells
* hit, by the source's call; i = inactive; nt = not tested or not shown; + = active, no number. Cut-off read from the data, not from the text of the source, unless noted: active = inhibition above about 30%; inactive = the rest.

SMILES	Mtb betalactam	RecA splice inh	FBA Mtb inh	GDH-TPI counter	CCHF vOTU inh
COc1ccc(CN2CCC(CNC(=O)NCc3ccccc3)CC2)cc1	nt	nt	nt	nt	-10
CC1(C)Cc2ccccc2C(Nn2cnnc2)=N1	-6	1	2	-11	0
Cc1ccc(S(=O)(=O)N2[C@@H](c3ccccc3)C(C(=O)O)=CC[C@H]2c2ccc3c(c2)OCO3)cc1	3	nt	1	6	0
CC(=O)Nc1ccc(S(=O)(=O)Nc2nc3ccccc3nc2N2CCCCCC2)cc1	3	3	10	33*	3
CN(C)C(=O)C[C@H]1CC[C@H]2[C@H](COc3ccc(NC(=O)C4CC4)cc3C(=O)N2C)O1	nt	nt	nt	nt	-2
CC(NC(=O)/C(C#N)=C/c1ccco1)c1ccccc1 (stereo not given)	-6	2	-1	52*	3
COc1ccc(-c2cn3nc(SCC(=O)NCC4CCCO4)ccc3n2)cc1 (stereo not given)	-9	-174	128*	24	-243
CS(=O)(=O)N1CCN(C2Cc3ccccc3C2)CC1	5	2	0	10	-13
C=CCn1c(SCC(=O)Nc2ccc(C(=O)OCC)cc2)nnc1-c1cccs1	-5	1	-3	-1	6
NC(=O)c1cc2nc(-c3ccco3)cc(C(F)(F)F)n2n1	1	nt	24	28	-30
Nc1ccc(-c2nc3ccccc3o2)cc1	46	2	150*	14	-53
COCC1CCCCN1Cc1cn(-c2ccccc2)nc1-c1ccc2c(c1)OCO2 (stereo not given)	6	1	7	-4	-3
Cc1ccccc1OCCCn1cc(C(=O)C(=O)N2CCOCC2)c2ccccc21	-1	-3	152*	11	-3
COC(=O)[C@]12C[C@H](CC(=O)NCCCN3CCCC3=O)C(=O)N(CCC3=CCCCC3)C1=C[C@H](C1CCCC1)O[C@@H]2C	nt	nt	nt	nt	0
CCc1ccccc1N1C(=O)C2C3C=CC(CC3)C2C1=O (stereo not given)	-6	1	0	-8	6
CC(=O)Oc1ccc2occ(/C=N/c3cc(=O)[nH]c(=S)[nH]3)c(=O)c2c1	0	-3	-1	39*	13
COC(=O)C1CCN(Cc2cc(=O)oc3cc(OC)ccc23)CC1	15	1	22	24	-6
CCN1C=C(C(=O)OC)C(c2cccc(OC)c2OC)C(C(=O)OC)=C1	-7	i	172*	1	-260
COc1ccc(NC(=O)CSc2nc(C)cc(=O)[nH]2)cc1OC	nt	nt	nt	nt	17
O=C(c1ccncc1)c1ccc(N2CCN(C3CC(=O)N(Cc4cccs4)C3=O)CC2)cc1 (stereo not given)	3	2	-4	38*	-10
CCOc1ccc2c(c1)/C(=N/N1C(=O)c3ccccc3C1=O)C(=O)N2	6	-1	1	0	10
CC(C)NC(=O)N[C@@H]1C[C@@H]2O[C@H](CO)CC[C@@H]2O[C@@H]1CCc1ccc(-c2ccccc2F)cc1	nt	nt	nt	nt	0
COc1ccc(N2CCN(C(=O)C3CCCN(c4ncnc5c4nc4n5CCCCC4)C3)CC2)cc1 (stereo not given)	0	-2	2	1	15
COc1ccc2[nH]c(C(=O)NCCN3CCCCC3)cc2c1	1	0	nt	nt	nt
CCN(CC)c1ccc(C2=NNC(=O)CC2C)cc1[N+](=O)[O-] (stereo not given)	4	-2	-6	31*	2
SMILES	Mtb betalactam	RecA splice inh	FBA Mtb inh	GDH-TPI counter	CCHF vOTU inh
O=C1NC(=O)N(c2ccccc2)C(=O)/C1=C/c1coc2ccc(O)cc2c1=O	-3	-6	-1	31*	3
N#C/C(=C/Nc1ccccc1)c1ccsc1	4	4	-2	34*	3
O=C(CCS(=O)(=O)c1ccccc1)Nc1nc(-c2ccc(F)cc2)cs1	4	1	6	34*	12
COc1ccc(-c2cc(C(=O)N=Nc3c(O)[nH]c4ccccc34)[nH]n2)cc1	nt	nt	nt	nt	5
CCOc1ccc(/C=N/NC(=O)c2cc(-c3ccccc3)nc3ccccc23)cc1O	2	-2	0	15	-11
COC(=O)c1cnn(-c2ccc(F)cc2F)c1/C=N/NC(=S)NC(C)(C)C	-2	nt	-1	36*	5
O=C1c2ccccc2-c2nnc(-c3ccc(O)cc3)cc21	58	49*	-2	-5	-7
COC(=O)[C@@]12CCCCC3=C1N(CCC3)C(=O)[C@H]2CC(=O)N1CCN(C(=O)C2CC2)CC1	nt	nt	nt	nt	1
CCOC(=O)c1cc2ccc(OC(=O)c3ccco3)cc2oc1=O	6	nt	+	9	-313
Nc1nc2cc3c(cc2cc1C(=O)NCCc1c[nH]c2ccccc12)OCO3	nt	nt	nt	nt	-15
COc1ccc(/C=N/N=C2/NC(=O)C(CC(=O)O)S2)cc1OCc1ccccc1Cl (stereo not given)	1	-2	-1	46*	18
CC1(CC(=O)N/N=C/c2ccc(OCc3ccc(Cl)cc3Cl)cc2)OCCCO1	-2	39*	-1	7	19
COCCNC(=O)c1cc2c(=O)n3cccc(C)c3nc2n(Cc2ccncc2)c1=N	-3	i	+	12	-318
Cc1cc(=O)oc2cc3c(cc12)OCCN3	-4	i	+	18	-257
Cc1cc(NS(=O)(=O)c2ccc(NC(=O)c3ccc([N+](=O)[O-])s3)cc2)nc(C)n1	90	nt	-1	31*	13
CCc1nc(Nc2ccc3c(c2)OCCO3)c2oc3ccccc3c2n1	6	-1	-1	33*	-2
COc1ccc(C=Nn2c(-c3ccc(F)cc3)n[nH]c2=S)c(OC)c1OC	nt	nt	nt	nt	16
Cc1ccc2nc3c(cc(C(=O)NCC4CCCO4)c(=N)n3CC3CCCO3)c(=O)n2c1 (stereo not given)	2	i	+	2	nt
C=C1C(=O)[C@]23C[C@H]1CC[C@H]2[C@]1(C)CCC[C@@](C)(C(=O)OC)[C@H]1C[C@@H]3O	nt	nt	nt	nt	8
Cc1cc(N2CCN(Cc3ccc4c(c3)OCO4)CC2)n2nc(C)nc2n1	nt	nt	nt	nt	4
COc1ccc(/C=N/NC(=O)CSCc2ccc([N+](=O)[O-])cc2)cc1OC	-12	-8	0	41*	0
CCC(=O)N(Cc1cc(=O)[nH]c2ccccc12)c1ccccc1	-9	-1	5	4	-12
OCCN(CCO)c1ccc(C(c2ccccc2Cl)c2ccc(N(CCO)CCO)cc2Cl)c(Cl)c1	2	32*	-2	15	nt
CCOC(=O)N1CCN(/C=C(\C#N)c2nc3ccccc3s2)CC1	-15	1	1	35*	7
Cc1ccc(S(=O)(=O)c2cc3c(=O)n4ccccc4nc3n(C3CCCCC3)c2=N)cc1	-3	-5	-1	6	-7
SMILES	Mtb betalactam	RecA splice inh	FBA Mtb inh	GDH-TPI counter	CCHF vOTU inh
COC(=O)c1cc(C)oc1C	nt	nt	nt	nt	-4
Cc1ccc(S(=O)(=O)Nc2ccc(-c3nc4ccc(C)cc4s3)cc2)cc1	-4	0	183*	10	-78
C[C@H]1CN([C@@H](C)CO)C(=O)c2cc(Br)cnc2O[C@@H]1CN(C)C(=O)NC1CCCCC1	nt	nt	-1	8	-3
CNc1nnc(-c2ccc(N(C)C)cc2)s1	3	nt	+	46*	-282
COc1cc(/C=N/n2nnnc2Nc2ccccc2)cc(OC)c1OC	0	1	-2	34*	nt
Cc1ccc2cc(CN(Cc3ccco3)S(=O)(=O)c3c(C)ccc4nsnc34)c(=O)[nH]c2c1	6	-2	1	32*	1
